Test results published in the supplement of paper PMC7411640.
Counter-ions that a name gives are not always drawn.

These compounds were tested on MDA-MB-468 (assay: phospho-S6 immunofluorescence (DAPI-normalised), per-plate z-score; higher = higher phospho-S6 signal (less pathway suppression)). Conditions: co-treatment: vehicle; 24 h.
Method: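 GPCR-targeted compound library (MedChemExpress HY-L006) tested on MDA-MB-468 PTEN-null TNBC cells in 384-well plates at 0.1, 1 or 10 uM, combined with vehicle, GDC0941 450 nM or lapatinib 1 uM, for 24 h. Phospho-S6 (S240/244) immunofluorescence normalised to DAPI and expressed as a per-plate z-score; values are the mean of biological triplicates.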

SMILES	phospho-S6 immunofluorescence (z-score)
CNS(=O)(=O)Cc1ccc2[nH]cc(CCN(C)C)c2c1 [Sumatriptan (succinate)] (compound 10 µM)	0.55
CN(C)CCC(c1ccc(Cl)cc1)c1ccccn1 (stereo not drawn) [Chlorpheniramine (maleate)] (compound 10 µM)	-8.97
Cc1cccn2c(=O)c(C=C(C#N)c3nc4ccccc4s3)c(Oc3ccc(F)cc3)nc12 (compound 10 µM)	-0.48
OC[C@@H](O)CN1CCN(c2ccccc2)CC1 [Levodropropizine] (compound 10 µM)	-0.68
CC(N)(C(=O)O)c1ccc(C(=O)O)cc1 (racemic) (compound 10 µM)	0.84
Cc1cncc(CN2CCC(=C3c4ccc(Cl)cc4CCc4cccnc43)CC2)c1 [Rupatadine (Fumarate)] (compound 10 µM)	-1.45
C=CCc1ccccc1OCC(O)CNC(C)C (stereo not drawn) [Alprenolol (hydrochloride)] (compound 10 µM)	1.12
CN1CCN2c3ncccc3Cc3ccccc3C2C1 (stereo not drawn) [Mirtazapine] (compound 10 µM)	-0.48
